# Assay results published in PubChem BioAssay.
# Calls of active or inactive are those of the source. Rule as the data show it, unless noted: active = inhibition above about 33%; inactive = the rest.
# Experiments:
# [1] = biological target: Nuclear receptor coactivator 3 (Homo sapiens) (UniProt Q9Y6Q9); assay: NCOA3 GAL4-fusion reporter inhibition – cell-based, luminescence, quadruplicate, confirmation (AID 588792;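 active = mean inhibition over 43.08%, the solvent-only control mean plus 3 SD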;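 also: 0% = DMSO treated cells and 100% = gossypol at 36 µM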); details: HEK293 GAL4-SRC3 luciferase reporter, at 3.6 µM, active compounds read high
# [2] = tested on: transactivating tegument protein VP16 (Human herpesvirus 1), Gal4-VP16 luciferase reporter; assay: repression of VP16-driven luciferase reporter – cell-based, luminescence, high throughput, counter-screen for SRC3 inhibitor project (AID 588794; in the data active = inhibition above about 30%); details: mammalian cells, at 3.6 µM, active compounds read high
# [3] = biological target: Nuclear receptor coactivator 1 (Homo sapiens) (UniProt Q15788); assay: NCOA1 GAL4-fusion reporter inhibition – cell-based, luminescence, quadruplicate, confirmation (AID 588820;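 active = mean inhibition above 46.68%, the untreated control wells mean plus 3 SD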;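 also: 0% = DMSO wells and 100% = gossypol 36 µM treated wells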); details: HEK293 GAL4-SRC1 luciferase reporter, at 3.6 µM, active compounds read high
# [4] = repression of VP16-driven luciferase reporter – cell-based, luminescence, high throughput, counter-screen for SRC1 inhibitor project (AID 588824; in the data active = inhibition above about 25%); details: cell-based VP16 transactivation luciferase luminescence; at 3.6 µM; active compounds read high
# [5] = StAR promoter reporter inhibitors, counter-screen for LRH-1 inverse agonist project, cell-based, luminescence, high throughput (AID 651611; in the data active = inhibition above about 28%); details: StAR promoter luciferase reporter counterscreen, at 3.6 µM, active compounds read high
# [6] = biological target: Nuclear receptor subfamily 5 group A member 2 (Homo sapiens) (UniProt O00482); assay: NR5A2 activity suppression in reporter cells – cell-based, luminescence, confirmation (AID 651613; in the data active = inhibition above about 42%;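 also: HEK293T cells co-transfected with LRH-1 and StAR promoter luciferase reporter; 0% = vehicle wells and 100% = parental cells lacking receptor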); details: cell-based LRH-1 luciferase reporter, inverse agonism; at 3.6 µM; active compounds read high
# [7] = biological target: Steroidogenic factor 1 (Homo sapiens) (UniProt Q13285); assay: inverse agonism at SF1 nuclear receptor – cell-based, luminescence, high throughput, counter-screen for LRH-1 inverse agonist project (AID 651614; in the data active = inhibition above about 44%;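 also: cells cotransfected with StAR promoter reporter and SF1 expression vector; 0% = vehicle on cells with receptor and 100% = vehicle on cells lacking receptor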); details: cell-based SF1 luciferase reporter, at 3.6 µM, active compounds read high
# [8] = compounds suppressing VP16-driven luciferase signal – cell-based, luminescence, high throughput, counter-screen for LRH-1 inverse agonist project (AID 651615); details: Gal4-VP16 luciferase reporter cells, at 3.6 µM, active compounds read high
# Sequence of Nuclear receptor subfamily 5 group A member 2 (Homo sapiens) (O00482 whole entry, looked up): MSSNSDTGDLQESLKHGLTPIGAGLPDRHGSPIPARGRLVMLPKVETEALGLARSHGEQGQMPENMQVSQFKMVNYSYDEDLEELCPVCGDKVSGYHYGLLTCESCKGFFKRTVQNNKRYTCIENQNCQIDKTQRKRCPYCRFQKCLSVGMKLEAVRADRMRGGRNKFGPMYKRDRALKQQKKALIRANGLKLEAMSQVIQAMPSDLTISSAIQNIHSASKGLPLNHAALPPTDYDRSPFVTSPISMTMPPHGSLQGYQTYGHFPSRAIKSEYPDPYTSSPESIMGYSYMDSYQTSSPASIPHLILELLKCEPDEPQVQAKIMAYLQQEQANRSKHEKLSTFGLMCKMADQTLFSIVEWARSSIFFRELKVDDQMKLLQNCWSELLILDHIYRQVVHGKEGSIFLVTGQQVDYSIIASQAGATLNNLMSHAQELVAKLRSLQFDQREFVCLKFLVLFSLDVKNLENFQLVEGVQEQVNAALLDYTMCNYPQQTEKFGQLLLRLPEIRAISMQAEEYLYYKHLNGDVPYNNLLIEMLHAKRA
# Sequence of Steroidogenic factor 1 (Homo sapiens) (Q13285 whole entry, looked up, the tested form may be a part): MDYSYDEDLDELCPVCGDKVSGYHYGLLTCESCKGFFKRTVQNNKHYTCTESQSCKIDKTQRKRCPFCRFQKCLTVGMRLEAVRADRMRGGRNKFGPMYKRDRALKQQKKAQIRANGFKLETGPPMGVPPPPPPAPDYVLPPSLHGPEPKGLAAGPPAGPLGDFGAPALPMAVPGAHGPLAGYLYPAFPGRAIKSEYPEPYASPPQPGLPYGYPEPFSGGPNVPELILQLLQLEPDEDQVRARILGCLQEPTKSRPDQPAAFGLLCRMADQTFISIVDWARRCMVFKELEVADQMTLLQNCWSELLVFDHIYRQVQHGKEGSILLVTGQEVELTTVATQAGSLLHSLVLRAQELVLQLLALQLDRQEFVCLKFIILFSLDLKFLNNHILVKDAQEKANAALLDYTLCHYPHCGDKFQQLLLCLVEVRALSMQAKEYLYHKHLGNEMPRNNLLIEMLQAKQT
# Sequence of Nuclear receptor coactivator 1 (Homo sapiens) (Q15788 whole entry, looked up, the tested form may be a part): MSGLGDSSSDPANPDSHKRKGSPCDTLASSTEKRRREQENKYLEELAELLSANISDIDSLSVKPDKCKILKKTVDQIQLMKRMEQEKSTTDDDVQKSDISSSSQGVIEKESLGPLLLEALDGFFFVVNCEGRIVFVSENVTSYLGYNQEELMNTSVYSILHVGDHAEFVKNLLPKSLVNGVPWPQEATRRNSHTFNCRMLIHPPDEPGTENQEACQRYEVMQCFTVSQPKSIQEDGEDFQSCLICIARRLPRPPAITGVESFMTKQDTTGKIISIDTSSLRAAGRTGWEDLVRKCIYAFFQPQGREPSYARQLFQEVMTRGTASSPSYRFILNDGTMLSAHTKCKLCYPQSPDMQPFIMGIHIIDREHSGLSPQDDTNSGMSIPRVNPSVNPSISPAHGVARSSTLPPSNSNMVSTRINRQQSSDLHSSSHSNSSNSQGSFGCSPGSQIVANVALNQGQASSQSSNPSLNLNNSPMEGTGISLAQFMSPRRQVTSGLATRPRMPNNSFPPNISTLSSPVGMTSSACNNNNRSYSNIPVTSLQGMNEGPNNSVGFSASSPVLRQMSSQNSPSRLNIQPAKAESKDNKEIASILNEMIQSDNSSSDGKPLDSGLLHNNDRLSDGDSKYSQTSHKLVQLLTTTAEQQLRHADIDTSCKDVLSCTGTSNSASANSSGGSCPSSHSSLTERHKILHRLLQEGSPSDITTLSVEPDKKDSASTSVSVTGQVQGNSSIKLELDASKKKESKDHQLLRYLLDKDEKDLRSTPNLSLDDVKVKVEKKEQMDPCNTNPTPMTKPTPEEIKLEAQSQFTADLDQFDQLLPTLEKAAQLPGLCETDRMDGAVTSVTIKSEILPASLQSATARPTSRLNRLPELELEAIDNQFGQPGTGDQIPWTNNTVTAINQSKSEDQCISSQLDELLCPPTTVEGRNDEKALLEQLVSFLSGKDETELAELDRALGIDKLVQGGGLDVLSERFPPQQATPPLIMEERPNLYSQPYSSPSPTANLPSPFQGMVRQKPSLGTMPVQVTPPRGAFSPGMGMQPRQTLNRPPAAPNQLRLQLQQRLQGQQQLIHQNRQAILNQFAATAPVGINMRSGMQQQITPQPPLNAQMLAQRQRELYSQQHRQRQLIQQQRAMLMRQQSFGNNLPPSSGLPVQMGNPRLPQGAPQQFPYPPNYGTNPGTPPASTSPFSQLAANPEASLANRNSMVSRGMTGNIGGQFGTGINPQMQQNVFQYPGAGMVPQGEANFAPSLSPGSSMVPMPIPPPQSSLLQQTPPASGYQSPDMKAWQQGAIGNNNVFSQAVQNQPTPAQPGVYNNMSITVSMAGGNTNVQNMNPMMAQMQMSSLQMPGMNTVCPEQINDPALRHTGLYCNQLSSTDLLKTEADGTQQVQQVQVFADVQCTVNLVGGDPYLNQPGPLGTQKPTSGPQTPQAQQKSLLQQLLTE
# Sequence of Nuclear receptor coactivator 3 (Homo sapiens) (Q9Y6Q9 whole entry, looked up, the tested form may be a part): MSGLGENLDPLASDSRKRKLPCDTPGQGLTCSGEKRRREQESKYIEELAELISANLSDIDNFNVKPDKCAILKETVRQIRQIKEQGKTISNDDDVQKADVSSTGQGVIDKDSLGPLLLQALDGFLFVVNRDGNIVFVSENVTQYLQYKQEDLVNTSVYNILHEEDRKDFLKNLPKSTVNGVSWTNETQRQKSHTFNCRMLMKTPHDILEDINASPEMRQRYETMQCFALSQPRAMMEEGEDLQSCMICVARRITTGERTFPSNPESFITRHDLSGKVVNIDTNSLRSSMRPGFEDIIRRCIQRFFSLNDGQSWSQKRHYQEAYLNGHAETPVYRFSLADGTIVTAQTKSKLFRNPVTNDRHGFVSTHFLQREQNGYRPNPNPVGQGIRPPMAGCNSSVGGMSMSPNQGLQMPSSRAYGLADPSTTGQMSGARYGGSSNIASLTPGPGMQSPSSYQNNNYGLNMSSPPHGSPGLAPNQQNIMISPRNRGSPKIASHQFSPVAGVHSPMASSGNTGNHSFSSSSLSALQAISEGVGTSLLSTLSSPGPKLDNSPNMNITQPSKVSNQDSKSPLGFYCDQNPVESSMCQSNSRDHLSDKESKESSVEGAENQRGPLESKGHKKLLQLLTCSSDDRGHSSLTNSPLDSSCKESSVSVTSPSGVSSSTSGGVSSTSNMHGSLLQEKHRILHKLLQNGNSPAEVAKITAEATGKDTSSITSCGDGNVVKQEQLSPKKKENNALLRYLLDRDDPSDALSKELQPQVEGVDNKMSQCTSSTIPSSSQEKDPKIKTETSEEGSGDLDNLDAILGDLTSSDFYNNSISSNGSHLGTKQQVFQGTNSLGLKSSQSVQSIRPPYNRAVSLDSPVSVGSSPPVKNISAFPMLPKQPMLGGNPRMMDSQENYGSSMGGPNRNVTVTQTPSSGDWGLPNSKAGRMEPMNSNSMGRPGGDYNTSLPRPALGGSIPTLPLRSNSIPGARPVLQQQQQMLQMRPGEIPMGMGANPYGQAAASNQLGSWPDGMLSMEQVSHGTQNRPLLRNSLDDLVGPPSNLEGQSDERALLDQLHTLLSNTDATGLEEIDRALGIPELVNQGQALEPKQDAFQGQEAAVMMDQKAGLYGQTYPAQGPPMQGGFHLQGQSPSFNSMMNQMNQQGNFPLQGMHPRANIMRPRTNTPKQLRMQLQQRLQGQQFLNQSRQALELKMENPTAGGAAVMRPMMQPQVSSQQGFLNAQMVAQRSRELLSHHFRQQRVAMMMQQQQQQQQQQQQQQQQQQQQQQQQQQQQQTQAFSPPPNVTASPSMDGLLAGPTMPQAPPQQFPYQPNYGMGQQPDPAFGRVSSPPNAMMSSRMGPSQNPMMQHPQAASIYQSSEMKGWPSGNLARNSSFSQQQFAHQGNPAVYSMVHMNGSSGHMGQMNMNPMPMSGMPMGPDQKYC
Compound,inhibition [1],inhibition [2],inhibition [3],inhibition [4],inhibition [5],inhibition [6],inhibition [7],inhibition [8]
CCOC(=O)C(C(C)=O)c1c(Br)c(O)c(O)c2c(C(=O)c3ccc(C)cc3)coc12 (stereo not drawn),57.6% (active),12.5% (inactive),12.7% (inactive),31.2% (active),60.4% (active),94.8% (active),83.7% (active),81.6% (active)
CCc1ccc(-n2cc(-c3ccc(F)cc3)[n+]3c2SCCC3)cc1,17.1% (inactive),32.1% (active),19.1% (inactive),35.4% (active),18.4% (inactive),67.7% (active),60.9% (active),48.4% (active)
N=c1c2c(n(Cc3ccc(F)cc3)c3c1CCC3)CCC2,25.9% (inactive),42.9% (active),17.8% (inactive),43.6% (active),41.6% (active),80.3% (active),69% (active),69.2% (active)
CCC(NC(=O)Nc1nnc(C(F)(F)F)s1)(C(F)(F)F)C(F)(F)F,60.7% (active),82% (active),50.1% (active),85.6% (active),79.3% (active),103% (active),90.6% (active),90.5% (active)
COc1ccccc1N1CCN(Cc2cc(Br)c(O)c3ncccc23)CC1,21.4% (inactive),3.52% (inactive),-1.06% (inactive),-1.42% (inactive),23.9% (inactive),23.9% (inactive),42.8% (active),21.7% (inactive)
Cc1cccc(-n2c(N)c(-c3nc4ccccc4n3C)c3nc4ccccc4nc32)c1,-11.4% (inactive),-15% (inactive),-14.8% (inactive),-15.4% (inactive),8.3% (inactive),-11.5% (inactive),10.3% (inactive),1.82% (inactive)
CN1OC[C@@H]2CN[C@H](c3ccc(-c4cc5ccccc5o4)cc3)C[C@@H]21,83.3% (active),76.8% (active),68.6% (active),68.7% (active),78.3% (active),62.2% (active),79.8% (active),65.2% (active)
Nc1ncn([C@@H]2O[C@H](CO)[C@@H](O)[C@H]2O)c(=O)n1,76.7% (active),57.1% (active),-17.7% (inactive),45.7% (active),69.6% (active),90.2% (active),82.3% (active),80.9% (active)
Cc1nn(C(C)(C)C)c(C)c1/C=N/OC(=O)Nc1ccc(Cl)cc1,94% (active),91.8% (active),87.3% (active),87.8% (active),92.3% (active),95.5% (active),93.6% (active),88.7% (active)
Cc1cc2c(=Cc3ccc(N(C)C)cc3)c3ccccc3n2[n+]1C,44.8% (active),74.8% (active),23.9% (inactive),74.5% (active),76.2% (active),108% (active),89.4% (active),93.4% (active)
O=[N+]([O-])c1cc(CN2CCN(c3ccccc3)CC2)c(O)c2ncccc12,48.3% (active),56.4% (active),9.05% (inactive),50.8% (active),59.3% (active),90.1% (active),85.7% (active),73.4% (active)
